The results in this text go back to PubChem BioAssay.

Molecules are shown by their SMILES. Active and inactive are the calls of the source.

Test [1] is described as follows: E. coli DRC41 culture turbidity changes, primary screen, E. coli filamentation inducer project, strain DRC41, OD650, 48 h (AID 1152).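 Further: E. coli MC1000 strain DRC41 lacking acrAB efflux pump and sulA.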 The conditions noted are these: E. coli DRC41 (acrAB sulA), higher = more signal, called active from +8 up or from −8 down.
A short description of test [2]: small-molecule binders of probe aLefty1, primary screen, biochemical, small-molecule microarray, 635/667 nm fluorescence (AID 1153).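 Further: score merges spot fluorescence with signal-to-noise ratio from the scanned slide images.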 The conditions noted are these: higher = more signal.
Test [3] is described as follows: PSAC antagonists in infected red cells, primary screen, cell-based, P. falciparum Indochina, OD700, 1 h (AID 1154). The conditions noted are these: P. falciparum Indochina infected RBC osmotic lysis, higher = more signal, called active from +8 up or from −8 down.
A short description of test [4]: PSAC antagonists in infected red cells, primary screen, cell-based, P. falciparum Indochina, OD700, 2 h (AID 1155).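 Further: lysis reports solute entry through the parasite surface anion channel PSAC; channel blockers reduce lysis of infected cells.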 The conditions noted are these: P. falciparum Indochina infected erythrocytes, osmotic lysis OD700; higher = more signal, called active from +8 up or from −8 down.
The nature of test [5]: osmotic lysis modulators in infected erythrocytes, primary screen, PSAC antagonist project, cell-based, P. falciparum Indochina, OD700, 3 h (AID 1156). The note with it: higher = more signal, called active from +8 up or from −8 down.
A short description of test [6]: PSAC antagonists in infected red cells, primary screen, cell-based, P. falciparum Indochina, OD700, 18 h (AID 1157). The note with it: P. falciparum Indochina infected erythrocytes, osmotic lysis OD700, 18 h; higher = more signal, called active from +8 up or from −8 down.
Test [7] is described as follows: modulators of S6 phosphorylation in cells, primary screen, cell-based, A549, cytoblot, luminescence, serum-stimulated (AID 1158).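 Further: serum-stimulated A549 lung adenocarcinoma cells; signal is phosphorylated S6 detected by cytoblot immunostaining with HRP secondary.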 The note with it: A549 phospho-S6 cytoblot, 5 h, higher = more signal.
For test [8], the target named is NADPH oxidase 2 (Homo sapiens) (UniProt P04839). The test can be described thus: NOX2-dependent H2O2 signal modulators, primary screen, NOX inhibitor project, cell-based, HEK293-NOX2, PMA-stimulated, Amplex Red fluorescence (AID 1159). Further: test concentration not given here. The conditions noted are these: 45 min, higher = more signal, called active from +8 up or from −8 down.
Chain of NADPH oxidase 2 (Homo sapiens) (P04839 whole entry, looked up): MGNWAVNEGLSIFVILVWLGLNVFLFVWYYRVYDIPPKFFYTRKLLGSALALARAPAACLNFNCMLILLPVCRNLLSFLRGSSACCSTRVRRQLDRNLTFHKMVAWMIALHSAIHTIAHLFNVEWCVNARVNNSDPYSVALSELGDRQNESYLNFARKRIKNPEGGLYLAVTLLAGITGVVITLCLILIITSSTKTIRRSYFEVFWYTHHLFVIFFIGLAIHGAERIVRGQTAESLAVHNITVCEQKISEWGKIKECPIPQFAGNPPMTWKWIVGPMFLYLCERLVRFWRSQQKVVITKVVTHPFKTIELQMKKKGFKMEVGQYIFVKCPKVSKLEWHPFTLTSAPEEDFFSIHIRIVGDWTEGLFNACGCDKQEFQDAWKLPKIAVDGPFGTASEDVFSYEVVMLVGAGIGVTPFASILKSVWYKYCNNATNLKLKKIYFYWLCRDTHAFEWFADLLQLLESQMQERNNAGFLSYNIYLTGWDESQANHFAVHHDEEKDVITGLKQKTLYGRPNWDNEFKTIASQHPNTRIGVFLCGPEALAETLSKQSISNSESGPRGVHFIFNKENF
Test [9] deals with NADPH oxidase 4 (Homo sapiens) (UniProt Q9NPH5). The test can be described thus: NOX4-dependent H2O2 signal modulators, primary screen, NOX inhibitor project, cell-based, HEK293-NOX4, tetracycline-induced, Amplex Red fluorescence (AID 1160). The note with it: 45 min, higher = more signal, called active from +8 up or from −8 down.
Chain of NADPH oxidase 4 (Homo sapiens) (Q9NPH5 whole entry, looked up): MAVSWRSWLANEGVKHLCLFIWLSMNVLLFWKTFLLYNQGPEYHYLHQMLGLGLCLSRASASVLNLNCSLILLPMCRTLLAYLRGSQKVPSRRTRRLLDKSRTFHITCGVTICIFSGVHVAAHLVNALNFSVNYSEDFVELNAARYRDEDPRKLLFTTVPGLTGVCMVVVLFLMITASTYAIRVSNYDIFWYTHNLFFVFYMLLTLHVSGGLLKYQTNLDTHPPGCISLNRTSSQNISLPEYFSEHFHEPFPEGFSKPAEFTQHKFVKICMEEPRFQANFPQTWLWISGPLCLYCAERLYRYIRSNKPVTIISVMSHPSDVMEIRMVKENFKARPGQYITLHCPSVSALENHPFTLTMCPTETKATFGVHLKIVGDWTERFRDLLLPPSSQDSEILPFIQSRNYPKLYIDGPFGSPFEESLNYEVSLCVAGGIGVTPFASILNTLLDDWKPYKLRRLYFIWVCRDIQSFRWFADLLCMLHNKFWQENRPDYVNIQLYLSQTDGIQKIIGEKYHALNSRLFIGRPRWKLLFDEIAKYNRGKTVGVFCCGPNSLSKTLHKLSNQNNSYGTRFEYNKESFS
Test [10] addresses NADPH oxidase 5 (Homo sapiens) (UniProt Q96PH1). The test can be described thus: NOX5-dependent H2O2 signal modulators, primary screen, NOX inhibitor project, cell-based, HEK293-NOX5, Amplex Red fluorescence (AID 1161). The conditions noted are these: HEK293-NOX5, ionomycin, 45 min, higher = more signal.

Chain of NADPH oxidase 5 (Homo sapiens) (Q96PH1 whole entry, looked up): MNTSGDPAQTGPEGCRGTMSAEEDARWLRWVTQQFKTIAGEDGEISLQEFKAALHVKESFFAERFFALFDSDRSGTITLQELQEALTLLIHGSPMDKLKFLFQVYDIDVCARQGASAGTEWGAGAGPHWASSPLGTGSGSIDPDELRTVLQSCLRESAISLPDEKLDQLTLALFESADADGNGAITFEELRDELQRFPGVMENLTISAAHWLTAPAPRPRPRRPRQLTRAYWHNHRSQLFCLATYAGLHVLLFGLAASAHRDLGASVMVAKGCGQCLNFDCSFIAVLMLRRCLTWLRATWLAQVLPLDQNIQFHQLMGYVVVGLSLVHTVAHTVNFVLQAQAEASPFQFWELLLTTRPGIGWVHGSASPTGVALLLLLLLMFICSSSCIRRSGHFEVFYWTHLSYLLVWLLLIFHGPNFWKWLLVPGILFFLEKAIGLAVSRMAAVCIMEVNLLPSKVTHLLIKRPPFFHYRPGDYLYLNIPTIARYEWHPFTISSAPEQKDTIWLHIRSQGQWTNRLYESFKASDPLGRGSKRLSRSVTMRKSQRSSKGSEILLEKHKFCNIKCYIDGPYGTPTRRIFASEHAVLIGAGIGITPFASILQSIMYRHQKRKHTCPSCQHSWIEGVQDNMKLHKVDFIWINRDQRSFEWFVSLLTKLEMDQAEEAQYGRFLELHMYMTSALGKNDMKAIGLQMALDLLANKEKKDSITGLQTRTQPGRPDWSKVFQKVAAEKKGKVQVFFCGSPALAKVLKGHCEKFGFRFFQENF

Turning to `CCOC(=O)C1=CC[C@@H](c2ccccc2)N(S(=O)(=O)c2ccc(C)cc2)[C@H]1c1ccc(CC)cc1`, the z-score in test [1] was -0.688 (inactive); in test [3], 0.874 (inactive); in [4] it was 0.991 (inactive); in test [5] it was -0.862 (inactive); in test [6], 0.361 (inactive); in test [7], -0.253. Besides, the z-score in [8] was 0.711 (inactive); in test [9], 0.029 (inactive); in [10], 0.46. Moreover, the composite z-score in test [2] was found to be 0.166.

With `CC(C)[Si](C#CCCCC#N)(Oc1ccccc1Br)C(C)C`, the z-score is -0.4 (inactive) in [1]; 0.614 (inactive) in test [3]; 1.01 (inactive) in [4]; -0.494 (inactive) in test [5]; 0.823 (inactive) in test [6]; -0.49 in test [7]. Moreover, the figures for the z-score in [8], in [9] and in test [10] were -0.273 (inactive), -0.161 (inactive) and -0.18, respectively. Also, the composite z-score in test [2] was -0.104.

In the case of `COCCOC(=O)N1C(=O)[C@@]2(c3cc(C#CCCO)ccc31)[C@H](c1ccc(O)cc1)N1[C@H](c3ccccc3)[C@H](c3ccccc3)OC(=O)[C@H]1[C@@H]2C(=O)N1CCN(c2ncccn2)CC1`, the z-score in [1] was 0.209 (inactive); in [3] it was 1.65 (inactive); in test [4] it was 0.0986 (inactive); in [5] it was 0.599 (inactive); in test [6], 0.235 (inactive); in test [7], 0.078. The z-score in [8] was 1.11 (inactive); in test [9], 0.682 (inactive); in test [10] it was 1.85. Besides, the composite z-score in [2] was found to be 1.97.

Consider `CC(=O)NCCCC[C@@H]1NC(=O)[C@H]2C[C@@H](C(=O)O)[C@@H](c3ccc(O)cc3)N2C1=O`, for which the z-score in [1] is -0.73 (inactive); in [3] it was 2.25 (inactive); in test [4], 2.24 (inactive); in test [5], -0.368 (inactive); in test [6] it was 0.912 (inactive); in test [7] it was -1.14. In addition, the z-score in [8] was 1.61 (inactive); in test [9], 0.625 (inactive); in test [10] it was 1.64. The same compound had a composite z-score in test [2] of 0.249.

Take `CN1CCC(CCCO)=CC1c1cccs1` (stereo not given): the z-score was -0.193 (inactive) in test [1]; 1.77 (inactive) in test [3]; 0.144 (inactive) in test [4]; -0.311 (inactive) in test [5]; 0.0874 (inactive) in [6]; 0.362 in test [7]. In addition, the figures for the z-score in test [8], in test [9] and in test [10] were 0.151 (inactive), 0.249 (inactive) and -0.115, respectively. In addition, the composite z-score in [2] is -0.103.

In the case of `C=CCNC(=O)[C@@H]1[C@H]2C(=O)O[C@H](c3ccccc3)[C@H](c3ccccc3)N2[C@H](c2ccc(OCCO)cc2)[C@@]12C(=O)N(C(=O)OCCOC)c1ccc(C#CCC(C(=O)OC)C(=O)OC)cc12`, the z-score in [1] is -0.314 (inactive); in [3], 7.08 (inactive); in test [4], 1.72 (inactive); in test [5] it was -0.211 (inactive); in [6] it was 0.581 (inactive); in test [7] it was -0.0943. The z-score is 2.26 (inactive) in test [8], 1.2 (inactive) in test [9] and 1.37 in test [10]. The composite z-score in test [2] is 0.404.

Consider `CCCCC(=C=CC[C@@H](O)c1cccc(OCCO)c1)C[C@@H](O)c1ccccn1`, for which the z-score in [1] is 0.158 (inactive); in test [3] it was 14 (active); in [4], 1.33 (inactive); in [5] it was 0.375 (inactive); in test [6], 0.504 (inactive); in test [7] it was -0.0848. Besides, the z-score was -1.68 (inactive) in [8], -0.544 (inactive) in [9] and -1.46 in [10]. Moreover, the composite z-score in test [2] is -0.147.

As to `O=C1N(CCS(=O)(=O)c2ccccc2)c2ccccc2[C@@H]2OC(c3ccc(OCCCO)cc3)=N[C@]12Cc1ccccc1`, the z-score in test [1] is 0.0442 (inactive); in test [3], 30.9 (active); in test [4] it was 24.6 (active); in test [5], 2.85 (inactive); in [6], 6.38 (inactive); in test [7], 2.01. Besides, the z-score in test [8] is -2.55 (inactive); in test [9], 0.645 (inactive); in test [10] it was -1.18. This compound also gave a composite z-score in test [2] of -0.081.

For the compound `C=CC[C@]1(C(=O)N2CCOCC2)N=C(c2ccc(OCCCO)cc2)O[C@H]1c1ccccc1N=[N+]=[N-]`, the z-score in [1] is 0.65 (inactive); in test [3], 33.6 (active); in [4], 29.5 (active); in test [5] it was 3.29 (inactive); in [6], 7.61 (inactive); in test [7], 2.04. For the same compound, the values for the z-score in [8], in [9] and in [10] were -1.82 (inactive), 0.451 (inactive) and -2.56, respectively. Also, in test [2], the composite z-score was found to be 0.448.

As to `COCC(=C=CC[C@H](O)c1cccc(OCCO)c1)CCO`, the z-score in test [1] is 0.223 (inactive); in [3], 2.69 (inactive); in test [4], -0.115 (inactive); in test [5] it was 0.104 (inactive); in test [6], 0.0864 (inactive); in [7], 0.0095. For the same compound, the z-score was -1.67 (inactive) in [8], -0.625 (inactive) in test [9] and -0.539 in [10]. In test [2], this compound gave a composite z-score of -0.0508.

Consider `CN1C(=O)C2C=CC(C(O)c3c(F)cccc3Cl)N(NC(=O)OC(C)(C)C)C2C1=O` (stereo not given), for which the z-score was -0.963 (inactive) in [1]; -0.332 (inactive) in test [3]; 0.119 (inactive) in test [4]; -0.46 (inactive) in [5]; 0.58 (inactive) in test [6]; -1.11 in test [7]. In addition, the results for the z-score in test [8], in test [9] and in test [10] were -1.06 (inactive), -0.495 (inactive) and -1.03, respectively. In addition, the composite z-score in test [2] worked out at 0.343.

With `C#CCN1[C@@H](Cc2ccc(O)cc2)C(=O)O[C@H](Cc2ccccc2)[C@@H]1/C=C/C1CC1`, the z-score was -0.332 (inactive) in test [1]; 2.45 (inactive) in test [3]; 0.0937 (inactive) in test [4]; -1.15 (inactive) in test [5]; 0.0357 (inactive) in test [6]; -0.663 in test [7]. Further, the z-score in test [8] is -0.759 (inactive); in [9], -0.462 (inactive); in [10], -1.54. The same compound returned a composite z-score in [2] of -0.196.

As to `CC(C)NC(=O)[C@@H]1c2ccccc2C(=O)N(C(C)C)[C@H]1c1ccc(CO)cc1`, the z-score is 1.17 (inactive) in [1]; 3.85 (inactive) in test [3]; 1.18 (inactive) in test [4]; 0.151 (inactive) in test [5]; 0.207 (inactive) in [6]; 0.0843 in test [7]. In addition, the z-score in [8] is 0.274 (inactive); in test [9], 0.614 (inactive); in test [10], 0.964. Also, the composite z-score in test [2] is -0.228.
